Rab9 promoter act – Rab9 promoter activation | Huh7 Rab9 promoter-luciferase reporter, luminescence, 24 h | Potency, µM (highest dose often 9.22 µM), without a hit: top-dose activation, negative = inhibition, most hits filed as activators | 320,000 compounds, 2.8% hits; further: % of control where 0% means no effect; nearly all actives have a fitted effect of over 60% in size
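Steps: seed 1500 Huh7 Rab9-luc cells per well, rest 2 h at 37 °C; add compound in DMSO; incubate 24 h; add luciferase reagent, 10 min ambient; read luminescence.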
ELG1 genotoxic – induces genotoxicity in HEK293T cells with luciferase-tagged ELG1; HEK293T ELG1-luciferase reporter, luminescence, 16 h; Potency, µM (series often up to 46 µM), for inactives: at the top dose activity change, positive = activation, most hits filed as activators; 330,000 compounds, 1.3% hits; further: % of control where 0% means no effect; nearly all actives have a fitted effect of over 60% in size
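Step 1: seed 2,000 HEK293T ELG1-luciferase cells per well. Step 2: add compound or DMSO, incubate 16 hr at 37 °C. Step 3: ONE-Glo, 30 min at room temperature, read luminescence.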
SMN2 splice enh – enhancers of SMN2 splice variant expression; HEK293 SMN2-luciferase splicing reporter, luminescence, 30-36 h; AID 1458; Potency, µM (top dose mostly 46.1 µM), for inactives: at the highest dose activity change, positive = activation, usual class: activators; 210,000 compounds, 2.8% hits; further: % of control where 0% means no effect; nearly all actives have a fitted effect of over 55% in size
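HEK293 cells carry an SMN2 minigene-luciferase reporter in which exon 7 inclusion puts luciferase in frame. Cells were seeded at 2000 cells/well, attached for 10-12 hours, then exposed to compounds for 30-36 hours at 37C before ONE-Glo luminescence.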
FLuc modulator – counter-screen for miR-21 project: firefly luciferase inhibitors or activators | Potency, µM (top dose mostly 57.5 µM), for the others: at the highest dose activity change, negative = inhibition, usual class: inhibitors | AID 588342 | 360,000 compounds, 6.9% hits | P08659 | purified FLuc, Km substrates, luminescence inhibition;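 further: plate controls were vehicle for no effect and reference inhibitor for full effect; nearly all actives have a fitted effect of over 55% in size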
Target sequence (P08659 whole entry, looked up): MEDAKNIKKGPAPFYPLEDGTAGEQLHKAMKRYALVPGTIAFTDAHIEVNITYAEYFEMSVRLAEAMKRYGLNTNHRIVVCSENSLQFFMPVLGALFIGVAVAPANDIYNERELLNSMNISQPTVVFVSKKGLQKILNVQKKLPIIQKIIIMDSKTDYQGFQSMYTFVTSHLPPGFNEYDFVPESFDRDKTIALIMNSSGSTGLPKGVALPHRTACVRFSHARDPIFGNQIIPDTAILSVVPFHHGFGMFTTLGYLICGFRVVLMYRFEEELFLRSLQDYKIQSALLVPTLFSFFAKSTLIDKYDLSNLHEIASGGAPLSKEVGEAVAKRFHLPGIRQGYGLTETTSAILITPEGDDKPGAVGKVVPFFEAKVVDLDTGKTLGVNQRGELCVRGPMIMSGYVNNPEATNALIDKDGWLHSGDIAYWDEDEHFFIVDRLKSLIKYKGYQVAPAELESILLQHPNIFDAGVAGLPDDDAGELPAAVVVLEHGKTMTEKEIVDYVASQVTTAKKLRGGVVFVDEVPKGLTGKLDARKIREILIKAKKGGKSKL
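Purified P. pyralis luciferase, 10 nM final, with Km-level 10 uM D-luciferin and 10 uM ATP in 50 mM Tris acetate pH 7.5, 10 mM Mg acetate, 0.01% Tween-20, 0.05% BSA; 6-point qHTS titration about 60 µM downward; luminescence read.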
ELG1 repair inh – blocks ELG1-dependent DNA repair in HEK293T cells. 330,000 compounds, 2.3% hits. Potency, µM (series often up to 46.1 µM), for inactives: at the highest dose activity change, negative = inhibition, actives largely listed as inhibitors. HEK293T ELG1-luciferase reporter, luminescence, 16 h; DNA damage induced by 5-fluorouridine; further: on the % scale 0 is the no-effect control and ±100 the full control effect; nearly all actives have a fitted effect of over 55% in size
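Reporter activity after DNA damage by 5-fluorouridine is monitored. Compound-treated cells incubate 16 hr at 37 °C, then ONE-Glo is added for 30 min before luminescence reading.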
NPC1 prom act – activates the NPC1 promoter | Huh7 NPC1 promoter luciferase reporter, 24 h | Potency, µM (doses to about 9.22 µM), inactives show top-dose activation, actives largely listed as activators | 320,000 compounds, 2.4% hits; further: % of control where 0% means no effect; nearly all actives have a fitted effect of over 60% in size
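NPC1 promoter–luciferase Huh7 cells; 24 h compound; luminescence.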
* hit, by the source's call; ? = inconclusive; nt = not tested or not shown; [ ] = another dose, or the depositor's remark. Hits are enriched below; roughly 9.2% of the tested compounds scored in any of these assays. The call rests on the fitted dose curve; in most records, active means well fitted curve in the direction sought with a large enough effect; inconclusive means small, poorly fitted or top-dose-only effect, or another doubt; inactive means no such curve, though single readings can be large; an effect the other way counts as inactive or inconclusive. Potency means the concentration at half of the fitted maximal effect.

SMILES	Rab9 promoter act	ELG1 genotoxic	SMN2 splice enh	FLuc modulator	ELG1 repair inh	NPC1 prom act
Oc1ccc(-c2nccc(-c3cccs3)n2)cc1	21.9%	?	?	8.49µM*	?	?
O=C(N/N=C/c1cccc([N+](=O)[O-])c1)C1CC1c1ccccc1 (stereo not drawn)	-2.3%	-0.2%	nt	2.8%	5.9%	2.9%
O=C(COc1ccccc1O)Nc1ccccc1Cl	?	?	3.2%	21.3µM*	?	3.98µM*
Cc1ccc(Cn2c(CCNC(=O)c3cccc(C)c3)nc3ccccc32)cc1	nt	nt	-11.7%	-14.7%	nt	nt
COc1ccc(C(=O)/C=C/N(C)C)cc1OC	-5.2%	1.6%	4.3%	4.9%	-0.2%	-0.8%
Cc1csc(NC(=O)CSc2nnc(-c3ccncc3)o2)n1	?	4.5%	3.16µM*	-1.9%	?	24.6%
O=C(COc1ccc2ccccc2c1Br)Nc1ccncc1	-10.5%	8.4%	nt	12µM*	9.8%	-13.7%
Cc1ccc2nc(SCc3nnc(-c4ccccc4Br)o3)[nH]c2c1	7.9%	-3.3%	nt	-16.8%	4.7%	-2.2%
C=CCc1ccc(OCCCOc2ccc(C(=O)O)cc2)c(OC)c1	5.3%	3.4%	14.9%	10.7µM*	?	15.3%
Cc1ccc2nc(-c3ccc(NS(=O)(=O)c4c(C)n(C)c(=O)n(C)c4=O)cc3)sc2c1	2.82µM*	14.9%	nt	1.9µM*	?	3.16µM*
Cc1ccc(C(c2c(C)nn(-c3ccccc3)c2N)c2c(C)nn(-c3ccccc3)c2N)cc1	-8.7%	-4.4%	17.1%	-3.2%	?	-0.6%
Cc1cc(C(=O)CN2C(=O)C(=O)N(Cc3ccco3)C2=O)c(C)n1CCc1ccc(F)cc1	-3.8%	1.3%	nt	-7.7%	?	-3.9%
COc1ccc2nc(SCC(N)=O)[nH]c2c1	-3.9%	0.5%	18.3%	-6.3%	18.8%	0.5%
Cc1ccc2nc(=O)c(NNc3ccccc3)cnc2c1	?	?	17.8µM*	?	?	?
O=C1COc2ccc(C(=O)CSc3ccccc3C(=O)O)cc2N1	-7.0%	-1.1%	nt	?	5.1%	4.7%
CCN(CC)CCN1C(=O)C(=O)/C(=C(/O)c2cnn(-c3ccccc3)c2C)C1c1ccc(C)o1 (stereo not drawn)	?	?	7.5%	?	?	29.9%
Cc1ccc(NC(=S)c2ccncc2)cc1	-0.6%	-0.9%[9.26 µM]	nt	?	12.3%	4.3%
COc1ccc(C(=O)NCCC2=CCCCC2)cc1	0.316µM*	1.46µM*	2.51µM*	0.849µM*	?	0.355µM*
CCN(CC)P(=O)(Nc1cccc(C(F)(F)F)c1)c1ccc(N(C)C)cc1NC(=O)c1ccco1 (stereo not drawn)	1.3%	-16.6%	-21.9%	-1.8%	20.6µM*	-14.8%
O=C(CCN1CCN(CCO)CC1)Nc1ccc(C2CCCC2)cc1	-2.9%	2.2%	-16.8%	4.3%	-9.4%	-9.3%
COc1ccc(CCNc2ncnc3onc(C)c23)c(OC)c1	nt	nt	nt	0.3%	nt	nt
Cc1cc(OCc2cc(C(=O)N3CCCCCC3)no2)cc(C)c1Cl	2.51µM*	?	nt	13.5µM*	?	2.82µM*
COc1ccccc1NC(=O)Cc1noc(CSc2n[nH]c(N)n2)n1	-2.4%	-0.2%	24.4%	6.2%	-10.7%	-1.4%
COCCn1c(=O)c(-c2cc(F)cc(F)c2)nc2cnc(Oc3cccc(Cl)c3)nc21	nt	nt	-13.6%	nt	nt	nt
COc1ccc(CC(=O)N2CCN(c3ccccn3)CC2)cc1OC	-1.0%	1.3%	10.2%	3.2%	-1.6%	-0.7%
COCCn1c(C)cc(O)c(C(c2ccccc2)N2CCN(c3ccccc3F)CC2)c1=O (stereo not drawn)	nt	nt	nt	3.4%	nt	nt
CCOC(=O)c1c(C)[nH]c(C(=O)OCC(=O)Nc2cc(Cl)ccc2OC)c1C	2.6%	1.7%	5.2%	-1.5%	-4.7%	0.2%
Cc1ccc(C2/C(=C(/O)c3cnn(-c4ccccc4)c3C)C(=O)C(=O)N2CCN2CCOCC2)o1 (stereo not drawn)	2.82µM*	5.8µM*	-51.7%	21.3µM*	?	3.55µM*
